High-throughput results from PubChem.
L3MBTL1 block – blocks human L3MBTL1; Q9Y468; AlphaScreen L3MBTL1–H3K9me1 peptide binding; Potency, µM (series often up to 57.1 µM), hits mostly inhibitors; 0.66% of 230,000 active; AID 485360; note: nearly all actives have a fitted effect of over 60% in size
Target sequence (Q9Y468 whole entry, looked up): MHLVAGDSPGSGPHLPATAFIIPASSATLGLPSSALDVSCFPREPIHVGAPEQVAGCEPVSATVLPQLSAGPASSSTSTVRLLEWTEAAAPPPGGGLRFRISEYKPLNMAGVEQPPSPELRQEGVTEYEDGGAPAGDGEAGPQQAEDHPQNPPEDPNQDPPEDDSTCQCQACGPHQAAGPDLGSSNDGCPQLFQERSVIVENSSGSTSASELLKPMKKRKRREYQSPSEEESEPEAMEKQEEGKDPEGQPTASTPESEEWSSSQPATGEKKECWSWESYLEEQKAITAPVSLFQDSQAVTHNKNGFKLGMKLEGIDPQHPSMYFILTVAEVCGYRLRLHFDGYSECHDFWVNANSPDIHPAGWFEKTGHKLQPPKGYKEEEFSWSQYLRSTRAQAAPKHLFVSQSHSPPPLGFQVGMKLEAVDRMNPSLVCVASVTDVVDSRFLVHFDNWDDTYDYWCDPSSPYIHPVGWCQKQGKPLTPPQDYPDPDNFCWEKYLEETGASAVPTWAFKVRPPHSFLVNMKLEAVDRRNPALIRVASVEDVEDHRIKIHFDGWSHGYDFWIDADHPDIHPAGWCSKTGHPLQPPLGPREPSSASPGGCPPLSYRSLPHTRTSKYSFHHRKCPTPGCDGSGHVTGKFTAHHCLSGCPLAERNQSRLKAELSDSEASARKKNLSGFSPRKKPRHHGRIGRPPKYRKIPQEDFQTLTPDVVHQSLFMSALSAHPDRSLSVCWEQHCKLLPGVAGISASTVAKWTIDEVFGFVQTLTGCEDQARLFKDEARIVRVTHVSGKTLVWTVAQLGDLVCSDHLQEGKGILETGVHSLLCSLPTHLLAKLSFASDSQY
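AlphaScreen proximity signal between nickel-chelate acceptor and streptavidin donor beads (final 10 ug/mL) reports binding of 50 nM L3MBTL1 to 75 nM biotin-H3 K9me1 peptide; complex incubated with compounds 30 min at room temperature; cefsulodin titration as control.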
HP1b chromo inh – inhibitors of HP1-beta chromodomain binding to methylated histone tails. AlphaScreen HP1-beta / biotin-H3K9me3 peptide binding. AID 540317. Potency, µM (series often up to 114 µM), usual class: inhibitors. 0.56% of 390,000 active. P83916; note: nearly all actives have a fitted effect of over 70% in size
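HP1-beta protein (50 nM final) preincubated 30 min at room temperature with biotinylated H3(1-18)K9me3 peptide (50 nM) in PBS pH 7.4, 0.01% Tween-20, then compound added for 30 min. AlphaScreen streptavidin donor/nickel chelate acceptor beads (10 ug/mL final), 30 min dark, luminescence read.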
Sfp PPTase inh – Sfp phosphopantetheinyl transferase inhibition; Potency, µM, actives largely listed as inhibitors; 3.5% of 310,000 active; Biochemical Sfp PPTase activity, qHTS; Q9F4F7;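 note: the enzyme is Sfp with the accession as filed and its product quenches rhodamine fluorescence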
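Fluorescence-quenching assay: 15 nM Sfp-PPTase preincubated 15 min at room temperature with compound, then 5 uM rhodamine-CoA and 12.5 uM BHQ-2-labelled YbbR peptide added. Fluorescence (ex 525/em 598 nm) read at start and after 30 min; difference gives rate.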
JMJD2A Tudor – inhibitors of human JMJD2A Tudor domain | O75164 | AlphaScreen JMJD2A-Tudor / H3K4me3 peptide binding | Potency, µM (top dose mostly 114 µM), actives largely listed as inhibitors | 4.4% of 390,000 active | AID 504339; note: nearly all actives have a fitted effect of over 50% in size
G9a inh – G9a (human) methyltransferase inhibition | Q96KQ7 | G9a H3K9 monomethylation, AlphaScreen, 2 h | Potency, µM (top dose mostly 102 µM), hits mostly inhibitors | 8.8% of 350,000 active | AID 504332; note: nearly all actives have a fitted effect of over 75% in size
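G9a (20 nM) was preincubated 15 min with compound, then reacted 2 h at room temperature with 500 nM biotin-H3K9 peptide and 20 µM SAM. Monomethyl-H3K9 detected by AlphaScreen using anti-H3K9me1 antibody.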
BAZ2B inh – inhibitors of human BAZ2B bromodomain; Q9UIF8; AlphaScreen BAZ2B-H3K14Ac peptide displacement; Potency, µM (doses to about 114 µM), actives largely listed as inhibitors; 4.4% of 360,000 active; AID 504333; note: nearly all actives have a fitted effect of over 60% in size
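Complex of BAZ2B and biotin-H3K14Ac (50 nM apiece) forms over 30 min at RT, then faces library compounds up to 110 uM for another 30 min; AlphaScreen beads added, 20 min dark incubation, luminescence read.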
Numbers stand for hits; – = inactive; ? = inconclusive; · = no result shown; [ ] = remark or other dose. Rows were chosen to be rich in hits. Some 12% of all compounds tested hit in one or more screens of this group. Calls come from the whole dose curve; as a rule, active = well fitted curve in the direction sought with a large enough effect; inconclusive = small, poorly fitted or top-dose-only effect, or another doubt; inactive = no such curve, though single readings can be large; an effect the other way counts as inactive or inconclusive.

SMILES	L3MBTL1 block	HP1b chromo inh	Sfp PPTase inh	JMJD2A Tudor	G9a inh	BAZ2B inh
O=c1c2cc(N3CCOCC3)ccc2[nH]c(=S)n1Cc1cccc(Cl)c1	–	–	–	–	–	–
Cn1c2cc(Br)sc2c2cnn(Cc3ccccc3F)c(=O)c21	·	·	·	–	·	·
CCc1nc2nc(C)c(NS(=O)(=O)c3ccc(Br)s3)c(=O)n2[nH]1	·	–	–	?	50.1µM	–
COc1ccc(O)c(/C=N/c2nc3ccccc3n2C)c1	–	–	–	–	–	–
CCOc1ccc(NC(=O)c2cc(=O)[nH]c3ccccc23)cc1	–	–	–	–	·	56.2µM
COc1ccc(NC(=O)CSc2nc(-c3cccs3)cc(C(F)(F)F)n2)cc1OC	·	–	·	–	–	–
O=C(CSc1nnc(-c2cccnc2)o1)NNC(=O)c1ccc(Br)cc1	·	–	–	–	–	–
COc1ccc(C2C(C(=O)c3ccco3)=C(O)C(=O)N2CCCn2ccnc2)c(OC)c1 (stereo unspecified)	·	–	–	28µM	50µM	56µM
Cc1c(-c2ccc(Br)cc2)nc2ccccn12	–	–	–	–	45µM	–
CCOc1ccc(Oc2ccc(S(=O)(=O)N3CCOCC3)cc2N)cc1	–	–	–	–	–	·
C[C@@H](O)C(N)C(=O)O (stereo partly specified)	·	·	–	·	·	·
COc1ccc(O[C@H]2C=C[C@@H](c3ccccc3)O[C@H]2CO/N=C\C[C@@H]2C=C[C@H](OC(C)=O)[C@H](COC(C)=O)O2)cc1	·	·	–	·	·	·
C/C(=N\Nc1ccc(F)cc1)c1ccc(N2CCOCC2)c(F)c1	·	–	–	–	28µM	–
CC(C)CNc1oc(-c2ccccc2Cl)nc1C#N	?	?	–	–	40µM	?
Cc1n[nH]c(=O)n1-c1ccc(OC(F)(F)F)cc1	?	–	–	–	–	–
CC(=O)N(c1ccc(Cl)cc1)C1SC(=O)N(c2ccccc2)C1=O (stereo unspecified)	·	–	·	–	·	·
COc1ccc(Br)c2oc(S)cc(=O)c12	–	–	?	35µM	7.1µM	–
CCOC(=O)c1c(NC(=O)CSc2nnc(N)s2)sc(C)c1-c1ccc(C)cc1	–	–	–	?	40µM	–
COc1cc(C)c(NC(=O)C(=S)NCCc2ccccc2)cc1C	–	?	16µM	–	?	–
CCOC(=O)c1c(C)oc2c1c(C(c1cccnc1)N1CCOCC1)c(O)c1ccccc12 (stereo unspecified)	–	?	?	79.4µM	3.98µM	39.8µM
S=c1[nH]nc(-c2cccnc2)n1/N=C/c1ccco1	?	–	39.8µM	25.1µM	·	?
CCOc1ccc(CCNC(=O)Cn2ccc3cc(S(=O)(=O)N4CCCCCC4)ccc32)cc1	·	–	·	–	–	–
COc1ccc(-c2nc(C#N)c(NCc3ccccc3Cl)o2)cc1	·	–	–	–	–	–
O=C(NCc1ccco1)C1CCCN1C(=O)Nc1cccc(Cl)c1 (stereo unspecified)	–	–	–	–	–	–
COCCCN=C(c1ccco1)n1c(=S)nc(-c2ccco2)n(CCCOC)c1=S	?	22.4µM	11.2µM	56.2µM	7.94µM	?
SMILES	L3MBTL1 block	HP1b chromo inh	Sfp PPTase inh	JMJD2A Tudor	G9a inh	BAZ2B inh
COc1cc(/C=N/Nc2ccc3ccccc3c2)ccc1OC(=O)c1ccco1	–	–	–	–	7.94µM	–
COc1cc(/C=N/NC(=O)CCN2CCN(C(c3ccccc3)c3ccccc3)CC2)ccc1O	?	–	?	?	79µM	?
O=C(NN(Cc1ccccc1)Cc1ccccc1)c1ccccc1	·	–	·	–	·	·
COCCSc1ccccc1C(=O)NCCCn1ccnc1	–	–	45µM	?	?	–
Cc1ccccc1NS(=O)(=O)c1ccc2[nH]c3c(c2c1)CCCCC3	·	–	·	45µM	?	–
Cc1ccc(N(CCC#N)C(=O)COC(=O)c2ccccn2)cc1	·	–	–	–	·	–
O=C(c1cccc2nc3ccccc3nc12)N1CCOCC1	–	–	–	79µM	–[12.7 µM]	–
COC(=O)c1ccc(OCCCCN(C)Cc2ccccc2)cc1	–	?	–	32µM	10µM	56µM
COc1ccc(NC(=S)NC2CCCCCC2)c(OC)c1	–	?	–	–	?	?
CCC(O)(CC)C(=O)N/N=C/c1cc(Br)cc(Br)c1O	–	–	–	–	–	–
c1ccc(Nc2scc(-c3ccccc3)[n+]2Cc2ccco2)cc1	?	?	20µM	?	15.8µM	·
CN(C)c1ccc(/C=N/NC(=S)NCc2ccccc2)cc1	?	50µM	–	13µM	?	?
Cc1ccc(-n2c(N)c(C(=O)Nc3ccccc3F)sc2=S)cc1C	·	?	–	?	22.4µM	?
Cc1nc2sc(C(c3ccccc3)N3CC(C)OC(C)C3)c(O)n2n1 (stereo unspecified)	–	–	–	–	–	–
CCOc1ccc(S(=O)(=O)NCc2ccccn2)cc1NC(=O)c1ccccc1	–	–	·	7.94µM	–	–
COc1ccccc1C(CNC(=O)c1cccc(NS(=O)(=O)c2ccc(C)c(F)c2)c1)N1CCCC1 (stereo unspecified)	–	–	·	–	–	?
C=C(C)C(=O)N1CC2(CC(c3cccc(NC(=O)/C=C\C=C/C)c3)=NO2)C[C@H]1C(N)=O (stereo partly specified)	·	–	20µM	11.2µM	?	–
CCOc1ccc2nc(/N=C/c3c(C)[nH]n(-c4ccc(C)cc4)c3=O)sc2c1	–	–	–	–	?	?
O=C1OC2(CCCCC2)CC2=C1C1O[C@](CCCCN3C(=O)c4ccccc4C3=O)(Cc3ccccc31)O2	·	·	–	·	–[2.33 µM]	–[22.9 µM]
Cc1cc(C(N)=O)c2ccccc2n1	–	–	–	–	–	·
O=C(O)CSc1cc(NS(=O)(=O)c2ccc(Br)cc2)c2ccccc2c1O	·	14µM	40µM	20µM	1.8µM	35µM
O=C(CN1C(=O)S/C(=C\c2ccc(C(=O)O)cc2)C1=O)Nc1ccccc1	–	–	–	–	·	–
O=c1[nH]cnc2nc(-c3ccccc3)c(-c3ccccc3)nc12	–	–	–	–	–	–
O=C1/C(=C/c2ccc(N3CCOCC3)o2)SC(=Nc2ccccc2)N1CCc1c[nH]c2ccccc12	–	–	2.82µM	?	?	?
COC(=O)c1ccc(N=Nc2c(C)[nH]n(-c3ccccc3)c2=O)cc1	·	?	–	?	8.91µM	?
